In general, AC50 refers to the midpoint of the concentration-response curve, whichever way the signal moves.

Records with an inconclusive call do not appear. Activity calls are given as the source filed them. How the source made its calls, unless noted: active means hit-call score of the fitted dose curve at least 0.9, where 1 is the maximum; inconclusive means response in the unintended direction; inactive means score below 0.9.

This note sets out measurements from PubChem BioAssay (EPA / NIEHS).

In one experiment the target is human Vitamin D Receptor (VDR), VDR (gene 7421) (UniProt P11473). Briefly: ATG_VDR_TRANS: Attagene TRANS-FACTORIAL HepG2 Assay for human Vitamin D Receptor (VDR) (AID 2283022).
Sequence of human Vitamin D Receptor (VDR), VDR (gene 7421) (P11473 whole entry, looked up): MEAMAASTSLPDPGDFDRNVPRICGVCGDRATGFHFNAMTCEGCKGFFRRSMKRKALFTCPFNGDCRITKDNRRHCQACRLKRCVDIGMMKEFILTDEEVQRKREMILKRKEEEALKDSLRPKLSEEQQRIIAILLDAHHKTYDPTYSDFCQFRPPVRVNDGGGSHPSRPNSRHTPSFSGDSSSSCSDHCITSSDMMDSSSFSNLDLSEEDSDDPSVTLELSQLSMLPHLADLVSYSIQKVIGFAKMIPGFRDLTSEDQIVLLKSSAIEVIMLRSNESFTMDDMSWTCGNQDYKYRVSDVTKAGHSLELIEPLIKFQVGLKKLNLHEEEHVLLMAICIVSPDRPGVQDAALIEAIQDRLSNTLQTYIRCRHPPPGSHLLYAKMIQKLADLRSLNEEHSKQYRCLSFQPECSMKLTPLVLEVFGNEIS
Conditions: not given
The essentials: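 Transactivation by an exogenous VDR-Gal4 chimera in transiently transfected HepG2 cells was measured as reporter transcript level 24 hours after chemical treatment. RT-PCR products were analysed by capillary electrophoresis and fitted in the positive direction relative to DMSO.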
As to `C=CCCCCCCCCCCCC`, the outcome was inactive.

Turning to `S=c1[nH]c2ccccc2s1`, the molecule was classed as inactive. On to `O=C1CCCCC1`, for which the molecule was classed as inactive. On to `CCc1nc(N)nc(N)c1-c1ccc(Cl)cc1`, for which the result was inactive. On to `COc1ccc(OC(F)(F)F)cc1CN[C@H]1CCCN[C@H]1c1ccccc1`, for which the result was inactive. On to `NC=O`, for which the molecule was classed as inactive. On to `CC(C)(C)c1ccccc1`, for which the outcome was inactive. Take `O=C(NS(=O)(=O)/C=C/c1cccs1)c1ccc(F)cc1Br`: the call was inactive. Consider `CCCCCCCCCC[N+](C)(C)[O-]`, for which the molecule was called inactive. For `CC1(C)C(=O)NC(=O)N1CO`, the molecule was classed as inactive. As for `NC1CCCCC1`, the result was inactive. On to `Cc1cn([C@H]2C=C[C@@H](CO)O2)c(=O)[nH]c1=O`, for which the result was inactive.

Take `O=C(O)c1[nH]n(-c2ccc(S(=O)(=O)O)cc2)c(=O)c1N=Nc1ccc(S(=O)(=O)O)cc1`: the result was inactive. Take `CC(COCC(C)OC(=O)c1ccccc1)OC(=O)c1ccccc1` (stereo not drawn): the call was inactive. Same read-out and setting: under `CCCC(=O)O` stands “inactive”; under `CN(C)CCCN1c2ccccc2Sc2ccc(Cl)cc21`, “inactive”.

As to `CCN(CC)CCOc1ccc(C(=C(Cl)c2ccccc2)c2ccccc2)cc1`, the molecule was called inactive. In the case of `O=NO`, the result was inactive. Take `COC(=O)CCCC(=O)OC`: the result was inactive. In the case of `NCCOCCOCCN`, the call was inactive.

As for `CCc1cc(C2=C(C(=O)O)N(c3ccccc3C(F)(F)F)S(=O)(=O)c3ccccc32)cc2c1OCO2`, the outcome was inactive. With `CCCCCCC(CCCCCCCCCCC(=O)OCC(COC(C)=O)OC(C)=O)OC(C)=O` (stereo not drawn), the molecule was classed as inactive. Consider `O=C(N[C@@H](c1ccccc1)[C@@H]1CCCCN1)c1cccc(C(F)(F)F)c1Cl`, for which the result was inactive.

With `Oc1ccccc1O`, the outcome was inactive. Regarding `Oc1ccc(O)cc1`, the result was inactive.

Read-out in another experiment: not listed separately
As to the kind of experiment: BSK_3C_SRB: Viability Assessment in the BioMAP Diversity Plus: 3C Assay (AID 2283023; active means hit-call score of the fitted dose curve at least 0.9, where 1 is the maximum; inactive means score below 0.9;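 further: fitted both ways against DMSO so a hit may be signal rise or drop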). To be noted: primary human endothelial cells (HUVEC). The essentials: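 Cytotoxicity readout in parallel HUVEC 3C cultures: after 24 h compound exposure, cells fixed with 10% TCA, stained with 0.1% SRB and read at 560 nm. Gain or loss relative to DMSO fitted.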
Take `C=CCCCCCCCCCCCC`: the outcome was inactive. The same measure, in the same setting: under `CCCCc1nc2cccnc2n1Cc1ccc(-c2ccccc2-c2nnn[nH]2)cc1` stands “inactive”; under `S=c1[nH]c2ccccc2s1`, “inactive”. As for `CC(=O)O`, the outcome was inactive.

For `O=C1CCCCC1`, the result was inactive. Still for that read-out and setting: under `CCc1nc(N)nc(N)c1-c1ccc(Cl)cc1` stands “inactive”. Consider `c1ccc2occc2c1`, for which the result was inactive. Take `COc1ccc(OC(F)(F)F)cc1CN[C@H]1CCCN[C@H]1c1ccccc1`: the concentration at half-maximal activity (AC50) is 15 µM (active). Turning to `NC=O`, the result was inactive. Consider `CC(C)(C)c1ccccc1`, for which the outcome was inactive. `O=C(NS(=O)(=O)/C=C/c1cccs1)c1ccc(F)cc1Br`: the outcome was inactive. Take `CCCCCCCCCC[N+](C)(C)[O-]`: the outcome was inactive.

For the molecule `CC1(C)C(=O)NC(=O)N1CO`, the result was inactive. Consider `NC1CCCCC1`, for which the outcome was inactive.

In the case of `Cc1cn([C@H]2C=C[C@@H](CO)O2)c(=O)[nH]c1=O`, the outcome was inactive.

In the case of `CC(=O)OC1CC(C)OC(C)O1` (stereo not drawn), the result was inactive. Regarding `O=C(O)c1[nH]n(-c2ccc(S(=O)(=O)O)cc2)c(=O)c1N=Nc1ccc(S(=O)(=O)O)cc1`, the outcome was inactive.

`CC(COCC(C)OC(=O)c1ccccc1)OC(=O)c1ccccc1` (stereo not drawn): the outcome was inactive. Take `CCCC(=O)O`: the outcome was inactive. Regarding `CCN(CC)CCOc1ccc(C(=C(Cl)c2ccccc2)c2ccccc2)cc1`, the AC50 is 11.7 µM (active). Consider `O=NO`, for which the outcome was inactive. Same read-out and setting: under `COC(=O)CCCC(=O)OC` stands “inactive”; under `NCCOCCOCCN`, “inactive”; under `CCc1cc(C2=C(C(=O)O)N(c3ccccc3C(F)(F)F)S(=O)(=O)c3ccccc32)cc2c1OCO2`, “inactive”. As for `CCCCCCC(CCCCCCCCCCC(=O)OCC(COC(C)=O)OC(C)=O)OC(C)=O` (stereo not drawn), the outcome was inactive. Consider `O=C(N[C@@H](c1ccccc1)[C@@H]1CCCCN1)c1cccc(C(F)(F)F)c1Cl`, for which the concentration at half-maximal activity (AC50) is 20 µM (active). For the molecule `Oc1ccccc1O`, the AC50 is 4.44 µM (active).

Regarding `Oc1ccc(O)cc1`, the outcome was inactive.
